Screening data from PubChem BioAssay.
Only some compounds are listed: those with a hit (about 21% of all), similar ones and a draw of the others.
NS1 inh: qHTS Assay for Inhibitors of Influenza NS1 Protein Function | 270,000 tested, 0.4% active | Potency, µM (series often up to 46.1 µM), without a hit: at the highest dose activity, positive = more growth; calls by dose curve; also: potency is read from the fitted curve at half-maximal effect; actives are rising curves; nearly all actives have a fitted effect of over 50% in size
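Compounds were scored for reversing the slow growth caused by influenza A NS1 in S. cerevisiae, measured by optical density at 600 nm. Assay medium contained 2% galactose at pH 6.0; NS1-free yeast of the same strain were the positive control.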
Shiga inhibitor: A qHTS for Small Molecule Inhibitors of Shiga Toxin. 290,000 tested, 9.2% active. AID 2315, 2010. inhibition, % at 38.7 µM. Vero cells, Shiga toxin protein synthesis inhibition reporter; in the data active = inhibition mostly above about 28%, no sharp cut-off; inactive = mostly below about 43%; also: 0% is about no effect
Pf growth 96h: Primary qHTS for delayed death inhibitors of the malarial parasite plastid, 96 hour incubation. P. falciparum luciferase reporter growth, 96 h. Potency, µM (titrated, usually from 28.7 µM), inactives show top-dose activity change, negative = inhibition, hits mostly inhibitors. 320,000 tested, 6.9% active; also: potency is read from the fitted curve at half-maximal effect; % is scaled to controls: 0 for no effect and ±100 for the full control effect
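Infected RBCs, 2% Hct / 0.05% parasitemia final; luciferase-reporter P. falciparum; cpd 96 h, 37 C, 5% CO2; luciferase detection reagent; luminescence.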
Cycloheximide cs: Cycloheximide Counterscreen for Small Molecule Inhibitors of Shiga Toxin. cell reporter, cycloheximide protein synthesis inhibition counterscreen. max response, %. 300,000 tested, 12% active. AID 2314, 2010; in the data active = max response mostly above about 13%, no sharp cut-off; inactive = mostly below about 14%; also: read at 38.3 µM for the half of the compounds with a filed dose; 0% is about no effect
Pf growth 48h: Primary qHTS for delayed death inhibitors of the malarial parasite plastid, 48 hour incubation; P. falciparum luciferase growth in erythrocytes, 48 h; Potency, µM (highest dose often 28.7 µM), for inactives: at the highest dose activity change, negative = inhibition, hits mostly inhibitors; 310,000 tested, 5.9% active; AID 504832, 2011; also: potency is read from the fitted curve at half-maximal effect; % is scaled to controls: 0 for no effect and ±100 for the full control effect
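Luciferase-expressing P. falciparum in infected erythrocytes (2% hematocrit, 0.1% parasitemia final) in RPMI 1640/0.5% Albumax were exposed to compound for 48 hours at 37 C, 5% CO2; growth read as luminescence.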
FBPA Giardia inh: qHTS Assay for Inhibitors of Fructose-1,6-bisphosphate Aldolase from Giardia Lamblia | A8B2U2 | purified Giardia FBPA | 290,000 tested, 0.71% active | Potency, µM (doses to about 59.6 µM), inactives show at the top dose activity, negative = inhibition, most hits filed as inhibitors; also: potency is read from the fitted curve at half-maximal effect; % is scaled to controls: 0 for no effect and ±100 for the full control effect; nearly all actives have a fitted effect of over 55% in size
Target sequence (A8B2U2 whole entry, looked up): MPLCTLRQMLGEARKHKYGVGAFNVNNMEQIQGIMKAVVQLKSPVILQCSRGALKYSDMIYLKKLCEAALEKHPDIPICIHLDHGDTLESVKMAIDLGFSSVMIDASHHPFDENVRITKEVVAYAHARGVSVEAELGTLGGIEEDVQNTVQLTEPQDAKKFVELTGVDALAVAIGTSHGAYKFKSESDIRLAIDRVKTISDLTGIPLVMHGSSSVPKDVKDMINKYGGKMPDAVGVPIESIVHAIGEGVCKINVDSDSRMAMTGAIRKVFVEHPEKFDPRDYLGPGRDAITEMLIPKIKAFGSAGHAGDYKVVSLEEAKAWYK
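40 nM FBPA preincubated 10 min at RT with compound (up to 57.5 uM final), then substrate plus GAPDH/TPI/NAD/arsenate coupling and diaphorase/resazurin added. Fluorescence read after 20 min at RT, 525/598 nm.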
Numbers without * were called inactive; u = inconclusive; x = no result given; [ ] = remark or other dose. Unless noted, calls follow the shape of the dose curve; as a rule, active = well fitted curve in the direction sought with a large enough effect; inconclusive = small, poorly fitted or top-dose-only effect, or another doubt; inactive = no such curve, though single readings can be large; an effect the other way counts as inactive or inconclusive.

SMILES	NS1 inh	Shiga inhibitor	Pf growth 96h	Cycloheximide cs	Pf growth 48h	FBPA Giardia inh
O=C(O)c1cc[c]([Hg][Cl])cc1	-59%	x	5.2µM*	x	5.9µM*	u
CC(/C=C/c1ccccc1)=N\NC(=O)c1cc(C)[nH]n1	x	33	u	36*	-8%	-12%
CCOC(=O)c1cc(NC(=O)Nc2ccccc2OC)c(C)nc1C	-11%	-4	x	1	-3%	4%
CN(C(=O)C1CCOC1)c1nnc(-c2ccncc2)s1 (stereo not given)	-1%	-15	u	-2	3%	5%
Brc1ccc(OCc2nc(-c3ccccn3)n[nH]2)cc1	-200%	34	-58%	29*	x	u
Cc1ccc(-n2ncc3c(=O)n(CC(=O)OCc4ccccc4)cnc32)cc1	2%	57	x	31*	x	0%
COC(c1ccccc1Br)C(C)/C=C/CCO (stereo not given)	x	x	x	x	x	1%[12.9 µM]
CCN1C(C)=C(C(=O)OC)C(c2ccccc2)N2C(=O)[C@](O)(C(=O)OC)C(c3ccccc3)C(C(=O)c3ccccc3)=C12 (stereo not given in full)	x	x	x	x	x	-1%[12.9 µM]
CCN(CC)C(=S)SCC(=O)c1ccccc1	-2%	68*	133%	62*	221%	2%
CC(=O)Nc1cccc(C(=O)O)n1	11%	13	-1%	-6	8%	u
COC(=O)C1=C(C)NC(=O)NC1c1ccc(-c2ccc(F)cc2)o1 (stereo not given)	x	13	u	-2	u	0%
CCCOc1ccc(CNC(=O)c2ccc3nc(N4CCOCC4)sc3c2)cc1	-17%	-2	8%	2	-17%	21%
CCCCn1c(-c2ccc(Cl)c(Cl)c2)nc2cc3[nH]c(=O)c(C(C)C)nc3cc21	u	2	4.7µM*	-1	u	-26%
Cc1ccccc1COc1ccc(-c2nnn(CC(=O)O)n2)cc1	18%	-3	u	-2	39%	25%
COc1ccc2c(c1)O[C@@H](c1ccc3c(c1)OCO3)[C@H](O)C2=O	x	x	x	x	x	-1%
O=C(NCCCN1CCOCC1)c1cc2c([nH]c3ccccc32)c(-c2cccc(Br)c2)n1	-1%	-3	3.3µM*	-1	2.3µM*	7%
C[C@H]1C2=C3C(C[C@H]4C(=O)N(c5ccccc5)C(=O)[C@H]4[C@H]3[C@@]3(Cc4ccccc4)C(=NCCc4c[nH]c5ccccc45)OC(=O)N3C2=O)[C@H]2C(=O)N(c3ccccc3)C(=O)[C@H]21 (stereo not given in full)	x	x	x	x	x	-5%
O=C(c1ccc(F)cc1)N1CCC(c2ccccc2)C1 (stereo not given)	-4%	68*	33%	41*	u	3%
O=C(CCN1C(=O)c2ccccc2C1=O)N1CCC(c2ccccc2)C1 (stereo not given)	-32%	123	x	21*	7%	5%
COc1cc(CCC(=O)N2CCN(S(=O)(=O)c3ccc(C)c(C)c3)CC2)cc(OC)c1OC	-5%	-5	4.7µM*	0	u	4%
COc1ccc(NC(=O)CN2CCN(CC(=O)Nc3ccccc3Cl)CC2)cc1	-14%	-16	u	-1	-13%	-3%
CCOC(=O)C1(Cc2cccc(OC)c2)CCN(Cc2cccc3cnccc23)CC1	1%	-3	u	2	3.7µM*	-9%
COc1ccc(NC(=S)N/N=C2/CCCc3c(C)cc(C)cc32)cc1	4%	-15	-5%	2	17%	4%
COC(=O)c1sccc1NC(=O)Nc1ccc(C)c(C)c1	-65%	72*	-8%	41*	184%	x
CC(=O)c1ccc(NC(=O)CSc2nccn2C)cc1	0%	66*	139%	11*	76%	1%
Nc1nc(SCC(=O)Nc2ccc([N+](=O)[O-])cc2)n[nH]1	3%	-8	-7%	-3	11%	3%
COc1cc(O)c(CC=C(C)C)c(O)c1C(=O)CCc1ccc(O)cc1	-92%	26*	-11%	-6	9.3µM*	-10%
